“And” between values parts separate entries of the source, which are not always exact repeats. Identical values can stand only once. Records with an inconclusive call do not appear. Some compounds were tested as several samples or in several runs, with calls that do not always agree. The source made the active and inactive calls. Unless noted, calls follow the shape of the dose curve; as a rule, active = well fitted curve in the direction sought with a large enough effect in the repeat runs; inconclusive = weak or mixed curves; inactive = no such curve, though single readings can be large; an effect the other way counts as inactive or inconclusive.
Assays:
[1] = qHTS assay to identify small molecule agonists of H2AX - cell viability counter screen (AID 1224847; calls by dose curve; also: nearly all actives have a fitted effect of over 30% in size; also: potency is read from the fitted curve at half-maximal effect)
How it was run: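 CHO-K1 cells plated overnight at 37C, then exposed 3 h at 37C to compounds at 15 concentrations (0.76% DMSO final). Viability by CellTiter-Glo luminescence after 30 min at room temperature.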

[2] = qHTS assay to identify small molecule antagonists of the estrogen related receptor (ERR) signaling pathway from Tox21 library (AID 1224848); also: nearly all actives have a fitted effect of over 50% in size; also: potency is read from the fitted curve at half-maximal effect
How it was run: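 ERR reporter cell line (from NTP) seeded 2,000 cells/well, rested 6 h at 37 C/5% CO2, then pin-dosed with compounds in DMSO. After 18 h at 37 C, ONE-Glo added; luminescence read after 30 min at room temperature.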

[3] = qHTS assay to identify small molecule agonists of the estrogen related receptor (ERR) signaling pathway from Tox21 library (AID 1224849; calls by dose curve; also: nearly all actives have a fitted effect of over 15% in size); settings: ERR reporter cell line, ONE-Glo luciferase, 18 h; at 92.4 µM (top of the series) unless noted
How it was run: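 ERR reporter cell line (NTP) seeded, rested 6 h at 37 C/5% CO2, then pinned with Tox21 compounds in DMSO. After 18 h at 37 C, ONE-Glo luciferase luminescence was read following 30 min at room temperature.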

[4] = qHTS RealTime-Glo MT Cell Viability Assay in HepG2 cells - 24 hour (AID 1224867); also: nearly all actives have a fitted effect of over 50% in size
How it was run: (§1)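 Viability was tracked continuously by NanoLuc luminescence from prosubstrate reduced by living HepG2 cells, at successive time points over 40 h of compound exposure. Cells with reagent were preincubated 5 h at 37 °C before compound addition.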

[5] = A CellTox Green Cytotoxicity Assay to monitor cytotoxicity in HEK293 cells - 0 hour (AID 1224869); also: nearly all actives have a fitted effect of over 50% in size
How it was run: (§2)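 HEK293 cells premixed with CellTox Green dye were seeded at 600 cells/well and left 5 h at 37 C/5% CO2 before pin transfer of 23 nL compound in DMSO. Fluorescence from dye bound to dead-cell DNA was read during 40 h treatment.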

[6] = qHTS RealTime-Glo MT Cell Viability Assay in HepG2 cells - 40 hour (AID 1224870); also: nearly all actives have a fitted effect of over 50% in size
How it was run: (§3)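 HepG2 cells (600/well) mixed with RealTime-Glo MT reagent, settled 5 h at 37 C/5% CO2 before compound addition. Nonlytic NanoLuc luminescence from viable-cell prosubstrate reduction read repeatedly during 40 h treatment at 37 C.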

[7] = qHTS RealTime-Glo MT Cell Viability Assay in HEK293 cells - 16 hour (AID 1224872); also: nearly all actives have a fitted effect of over 50% in size; also: potency is read from the fitted curve at half-maximal effect
How it was run: (§4)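 Viability tracked continuously by luminescence as live cells reduce a prosubstrate for NanoLuc; HEK293 cells preincubated 5 h, compound-treated at 37 C, and read at 0, 8, 16, 24, 32 and 40 h.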

[8] = qHTS RealTime-Glo MT Cell Viability Assay in HepG2 cells - 8 hour (AID 1224873); also: nearly all actives have a fitted effect of over 55% in size
How it was run: as §3

[9] = qHTS RealTime-Glo MT Cell Viability Assay in HEK293 cells - 40 hour (AID 1224874); settings: RealTime-Glo luminescence; max response: stronger effect = lower value; also: nearly all actives have a fitted effect of over 50% in size; also: potency is read from the fitted curve at half-maximal effect
How it was run: (§5)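 HEK293 cells mixed with RealTime-Glo reagents (NanoLuc plus cell-permeant prosubstrate) at 600 cells/well, preincubated 5 h at 37 C/5% CO2, then given 23 nL compound in DMSO. Nonlytic luminescence from viable cells was read at 0, 8, 16, 24, 32 and 40 h.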

[10] = A CellTox Green Cytotoxicity Assay to monitor cytotoxicity in HEK293 cells - 24 hour (AID 1224875); also: nearly all actives have a fitted effect of over 45% in size; also: potency is read from the fitted curve at half-maximal effect
How it was run: as §2

[11] = A CellTox Green Cytotoxicity Assay to monitor cytotoxicity in HepG2 cells - 16 hour (AID 1224876); also: nearly all actives have a fitted effect of over 45% in size; also: potency is read from the fitted curve at half-maximal effect
How it was run: (§6)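 HepG2 cells were seeded together with the CellTox Green dye at 600 cells/well, left 5 h at 37 C/5% CO2, then given compounds in DMSO. Fluorescence from dye bound to dead-cell DNA was read repeatedly over 40 h of treatment at 37 C.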

[12] = qHTS RealTime-Glo MT Cell Viability Assay in HepG2 cells - 32 hour (AID 1224877); also: nearly all actives have a fitted effect of over 55% in size
How it was run: as §1

[13] = A CellTox Green Cytotoxicity Assay to monitor cytotoxicity in HepG2 cells - 24 hour (AID 1224878); also: nearly all actives have a fitted effect of over 45% in size; also: potency is read from the fitted curve at half-maximal effect
How it was run: as §6

[14] = A CellTox Green Cytotoxicity Assay to monitor cytotoxicity in HepG2 cells - 40 hour (AID 1224879); also: nearly all actives have a fitted effect of over 40% in size; also: potency is read from the fitted curve at half-maximal effect
How it was run: as §6

[15] = qHTS RealTime-Glo MT Cell Viability Assay in HEK293 cells - 0 hour (AID 1224880); also: nearly all actives have a fitted effect of over 45% in size; also: potency is read from the fitted curve at half-maximal effect
How it was run: as §5

[16] = A CellTox Green Cytotoxicity Assay to monitor cytotoxicity in HepG2 cells - 0 hour (AID 1224882); also: nearly all actives have a fitted effect of over 35% in size
How it was run: as §6

[17] = qHTS RealTime-Glo MT Cell Viability Assay in HEK293 cells - 32 hour (AID 1224868); also: nearly all actives have a fitted effect of over 50% in size; also: potency is read from the fitted curve at half-maximal effect
How it was run: as §4

[18] = A CellTox Green Cytotoxicity Assay to monitor cytotoxicity in HEK293 cells - 40 hour (AID 1224871); also: nearly all actives have a fitted effect of over 45% in size; also: potency is read from the fitted curve at half-maximal effect
How it was run: as §2

[19] = A CellTox Green Cytotoxicity Assay to monitor cytotoxicity in HEK293 cells - 32 hour (AID 1224881); also: nearly all actives have a fitted effect of over 40% in size; also: potency is read from the fitted curve at half-maximal effect
How it was run: as §2
% is scaled to controls: 0 for no effect and ±100 for the full control effect.

Oc1c(Br)cc(Br)c2cccnc12
inactive: Potency [1] | activity change, positive = activation [3] -61.3% [at 42.5 µM] | Potency [4] | Potency [5] | Potency [6] | Potency [7] | Potency [8] | Potency [10] | Potency [11] | Potency [12] | Potency [13] | Potency [14] | Potency [15] | Potency [16]
active: Potency [2] 18.8 µM | Potency [9] 19 µM

CCOC(=O)[C@@](C)(N)Cc1ccc(O)c(O)c1
inactive: Potency [1] | Potency [2] | Potency [4] | Potency [17] | Potency [6] | Potency [18] | Potency [7] | Potency [8] | Potency [10] | Potency [12] | Potency [15]

Oc1ccc(-c2ccccc2)c(Cl)c1
inactive: Potency [4] | Potency [5] | Potency [8] | Potency [12] | Potency [15] | Potency [16]
active: Potency [1] 89.8 µM | Potency [17] 24.5 µM | Potency [7] 24.5 µM | Potency [11] 49 µM | Potency [13] 49 µM | Potency [14] 49 µM

NC(=O)c1nc(-c2cccc(-c3cc(F)ccc3OCC(F)(F)C(F)(F)F)c2)n[nH]1
inactive: Potency [4] | Potency [5] | Potency [6] | Potency [10] | Potency [12] | Potency [15] | Potency [16]
active: Potency [1] 101 µM | Potency [2] 17.2 µM | Potency [11] 49 µM | Potency [13] 43.6 µM | Potency [14] 43.6 µM

CNC(=S)NN
active: Potency [2] 13.7 µM
inactive: Potency [1] | activity change, positive = activation [3] -71.8% | Potency [4] | Potency [5] | Potency [7] | Potency [8] | Potency [10] | Potency [11] | Potency [12] | Potency [13] | Potency [15] | Potency [19] | Potency [16]

CCCCCCOc1cc(C)c(O)c(C)c1C
inactive: activity change, positive = activation [3] -42.5% | Potency [5] | Potency [15] | Potency [16]
active: Potency [1] 102 µM | Potency [2] 61.9 µM | Potency [17] 15.7 µM | Potency [18] 44.2 µM | Potency [7] 14 µM | Potency [9] 19.7 µM | Potency [10] 44.2 µM | Potency [11] 24.8 µM | Potency [13] 24.8 µM | Potency [14] 24.8 µM

O=C1OC(OC(=O)c2cccnc2Nc2cccc(C(F)(F)F)c2)c2ccccc21 (stereo unspecified)
inactive: Potency [1] | Potency [2] | activity change, positive = activation [3] -0.557% [at 42.5 µM] | Potency [4] | Potency [17] | Potency [18] | Potency [7] | Potency [8] | max response [9] -1.07% | Potency [10] | Potency [11] | Potency [12] | Potency [13] | Potency [14] | Potency [15] | Potency [19] | Potency [16]

C[C@H]1O[C@@H](O[C@H]2[C@@H](O)C[C@H](O[C@H]3[C@@H](O)C[C@H](O[C@H]4CC[C@@]5(C)[C@H](CC[C@@H]6[C@@H]5C[C@@H](O)[C@]5(C)[C@@H](C7=CC(=O)OC7)CC[C@]65O)C4)O[C@@H]3C)O[C@@H]2C)C[C@H](O)[C@@H]1O
inactive: Potency [1] | Potency [2] | Potency [4] | Potency [5] | Potency [6] | Potency [18] | Potency [8] | Potency [10] | Potency [11] | Potency [12] | Potency [13] | Potency [14] | Potency [15] | Potency [19] | Potency [16]
active: Potency [17] 61.7 nM and 54.3 nM | Potency [9] 61.7 nM and 54.3 nM

CCCC(CC)CCCCCCCN (stereo unspecified)
inactive: activity change, positive = activation [3] -20.1% | Potency [4] | Potency [5] | Potency [6] | Potency [8] | Potency [12] | Potency [16]
active: Potency [1] 103 µM | Potency [18] 50.2 µM | Potency [9] 56.3 µM | Potency [19] 44.7 µM

CO[C@H]1C=CO[C@@]2(C)Oc3c(C)c(O)c4c(O)c(cc(O)c4c3C2=O)NC(=O)/C(C)=C\C=C/[C@H](C)[C@H](O)[C@@H](C)[C@@H](O)[C@@H](C)[C@H](OC(C)=O)[C@@H]1C
active: Potency [15] 17.5 µM
inactive: Potency [1] | activity change, positive = activation [3] -31.9% | Potency [4] | Potency [17] | Potency [5] | Potency [18] | Potency [7] | Potency [8] | max response [9] -22.2% | Potency [10] | Potency [11] | Potency [12] | Potency [13] | Potency [14] | Potency [16]

c1ccc(Nc2cccc3ccccc23)cc1
inactive: Potency [2] | Potency [4] | Potency [17] | Potency [5] | Potency [18] | Potency [7] | max response [9] -7.99% | Potency [10] | Potency [11] | Potency [12] | Potency [15] | Potency [16]
active: Potency [1] 115 µM and 113 µM | activity change, positive = activation [3] -11.6%

c1cc(OCC2CO2)cc(OCC2CO2)c1 (stereo unspecified)
active: Potency [17] 17.2 µM | Potency [9] 12.2 µM
inactive: Potency [1] | Potency [4] | Potency [5] | Potency [18] | Potency [8] | Potency [10] | Potency [15] | Potency [16]

C=C(c1ccc(C(=O)O)cc1)c1cc2c(cc1C)C(C)(C)CCC2(C)C
active: Potency [2] 21.7 µM and 23.7 µM | Potency [11] 24.5 µM | Potency [13] 38.9 µM | Potency [14] 49 µM and 23.9 µM
101 µM (active) and inactive: Potency [1]
30.9 µM (active) and inactive: Potency [18]
inactive: Potency [4] | Potency [17] | Potency [5] | Potency [7] | Potency [12] | Potency [15] | Potency [16]

CCC1(c2cnc[nH]2)Cc2ccccc2C1
inactive: Potency [1] | Potency [4] | Potency [17] | Potency [5] | Potency [6] | Potency [18] | Potency [7] | Potency [8] | max response [9] -4.11% | Potency [10] | Potency [13] | Potency [14] | Potency [15] | Potency [16]
